Test results from PubChem BioAssay AID1224921 (Broad Institute, 2016).
Screen size: about 1,400 compounds; about 350 (25%) were called active. About 2% were inconclusive and are not listed. The rule behind the calls is not given here. Only a sample is shown. Entries with a potency or affinity are not part of this list.

Test: inhibitors of Clostridioides difficile proliferation – 4-point retest, confirmation (AID 1224921);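 note: plate controls were DMSO wells for no effect and levofloxacin 16 µg/mL wells for full effect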
Settings: Clostridioides difficile clinical isolate growth, OD600, 24 h, stronger effect = lower value; at 30 µM unless noted

Max activity, inactive:
CCCNC(=O)Nc1ccc2c(c1)C(=O)N(C)C[C@H](OC)[C@@H](C)CN(C)[C@@H](C)CO2 4.84% [at 8 µM]
COCCNC(=O)C[C@@H]1CC[C@H]2[C@@H](COc3ccc(NS(=O)(=O)c4ccc(Cl)cc4)cc3C(=O)N2C)O1 14.3%
CC(C)Cc1ccc(CN2CC[C@@H](NS(=O)(=O)c3ccccc3)C2)cc1 -12% [at 0.5 µM]
CCCNC(=O)Nc1ccc2c(c1)C(=O)N(C)C[C@H](OC)[C@@H](C)CN(C(C)=O)[C@H](C)CO2 -7.56% [at 1.95 µM]
CO[C@H]1CN(C)C(=O)c2ccc(NS(=O)(=O)c3ccc(C)cc3)cc2OC[C@H](C)N(C(=O)NC(C)C)C[C@H]1C -11.4% [at 1.95 µM]
C/C=C/c1ccc2c(c1)O[C@H](CN(C)C(=O)c1ccc(F)cc1)[C@H](C)CN([C@@H](C)CO)S2(=O)=O 18.5%
CO[C@H]1CN(C)C(=O)c2cc(NC(C)=O)ccc2OC[C@@H](C)N(Cc2nccs2)C[C@H]1C -12.5% [at 8 µM]
CO[C@@H]1CN(C)C(=O)c2cc(NC(C)=O)ccc2OC[C@H](C)N(CC2CCCCC2)C[C@@H]1C 16.5%
CC(=O)N[C@H]1CC[C@@H](CCNC(=O)Nc2ccc(C(F)(F)F)cc2)O[C@H]1CO 10.2% [at 7.5 µM]
CC(=O)N[C@@H]1CC[C@H](CCNC(=O)Nc2ccc(C(F)(F)F)cc2)O[C@@H]1CO 16.8% [at 8 µM]
C[C@H]1CN([C@@H](C)CO)S(=O)(=O)c2ccc(C3=CCCCC3)cc2O[C@H]1CN(C)C(=O)C1CCCCC1 30.6%
C[C@@H]1CN([C@H](C)CO)C(=O)c2cc(Br)cnc2O[C@H]1CN(C)C(=O)c1ccccc1 -3.07% [at 8 µM]
C[C@H]1CN([C@@H](C)CO)S(=O)(=O)c2ccc(C#CC3CCCCC3)cc2O[C@H]1CN(C)Cc1cccnc1 35.6%
CO[C@H]1CN(C)C(=O)c2cc(NC(=O)c3ccc(F)cc3)ccc2OC[C@@H](C)N(C(C)=O)C[C@H]1C -8.16% [at 1.95 µM]
C[C@H](C(=O)N(C)C[C@H]1OCc2ccccc2-c2ccccc2C(=O)N([C@@H](C)CO)C[C@H]1C)c1ccccc1 18.3%
C[C@@H]1CN([C@H](C)CO)C(=O)c2cc(NC(=O)Nc3cccc4ccccc34)ccc2O[C@@H](C)CCCCO[C@H]1CN(C)S(=O)(=O)c1ccc(F)cc1 36.9%
C[C@@H]1CN([C@@H](C)CO)C(=O)Cc2cc(NC(=O)NC3CCCCC3)ccc2O[C@@H]1CN(C)S(=O)(=O)c1ccc(Cl)cc1 20.4%
C[C@@H]1CN([C@@H](C)CO)S(=O)(=O)c2ccc(C#CC3CC3)cc2O[C@H]1CN(C)Cc1cccnc1 34.2%
CCCNC(=O)N1C[C@H](C)[C@@H](OC)CN(C)C(=O)c2cc(NC(C)=O)ccc2OC[C@@H]1C -10.9% [at 1.95 µM]
COc1ccc(NC(=O)N[C@@H]2C=C[C@H](CC(=O)NC3CCCCC3)O[C@@H]2CO)cc1 13.1% [at 1.95 µM]
CCC(=O)N(C)C[C@@H]1Oc2cc(C#CCC3CCCC3)ccc2S(=O)(=O)N([C@@H](C)CO)C[C@H]1C 27.8%
O=C(C[C@H]1C=C[C@H](NC(=O)CCN2CCCCC2)[C@H](CO)O1)Nc1ccc(-c2ccccc2)cc1 11.2%
CCCC#Cc1ccc([C@@H]2[C@H](C#N)N(S(=O)(=O)c3cccc(F)c3)[C@H]2CO)cc1 21.1%
COc1ccc(NC(=O)N(C)C[C@@H]2Oc3ncc(-c4cccnc4)cc3C(=O)N([C@@H](C)CO)C[C@@H]2C)cc1 -18.5% [at 8 µM]
CC(C)CC#Cc1ccc2c(c1)O[C@@H](CN(C)C(=O)c1ccccc1F)[C@@H](C)CN([C@@H](C)CO)S2(=O)=O 18%
O=C(C[C@H]1CC[C@H]2[C@@H](COC[C@@H](O)CN2Cc2cccc(Cl)c2)O1)NCC1CCCCC1 11.9% [at 8 µM]
COc1ccccc1S(=O)(=O)N(C)C[C@H]1Oc2cc(C#CCC(C)C)ccc2S(=O)(=O)N([C@@H](C)CO)C[C@@H]1C 10.5%
C[C@H]1CN([C@@H](C)CO)S(=O)(=O)c2ccc(Br)cc2O[C@@H]1CN(C)Cc1cccc(F)c1 41.5%
C[C@H]1CN([C@@H](C)CO)C(=O)c2c(c3ccccc3n2C)-c2ccccc2CO[C@H]1CN(C)S(=O)(=O)CC(F)(F)F 14.7%
CCCC(=O)Nc1ccc2c(c1)OC[C@H](C)N(Cc1ccncc1)C[C@@H](C)[C@H](OC)CN(C)C2=O 14.3%
CCCN1C[C@@H](C)[C@@H](OC)CN(C)C(=O)c2cc(NC(=O)CC)ccc2OC[C@H]1C -7.79% [at 0.5 µM]
CO[C@@H]1CN(C)C(=O)c2cc(NS(=O)(=O)c3cccc(F)c3)ccc2OC[C@@H](C)N(Cc2cc(F)ccc2F)C[C@@H]1C 14.2%
NC(=O)[C@@H]1[C@H]2C(=O)O[C@H](c3ccccc3)[C@H](c3ccccc3)N2[C@H](c2ccc(O)cc2)[C@@]12C(=O)Nc1ccc(C#CC3=CCCCC3)cc12 21.8%
CCCN1C[C@H](C)[C@@H](OC)CN(C)C(=O)c2ccc(NC(=O)Nc3c(C)noc3C)cc2OC[C@@H]1C 29.7%
C[C@@H]1CN([C@@H](C)CO)C(=O)c2ccccc2-c2ccccc2CO[C@H]1CN(C)C(=O)c1ccc(F)cc1 -6.68% [at 8 µM]
C[C@@H]1CN([C@@H](C)CO)C(=O)Cc2cc(NC(=O)c3ccncc3)ccc2O[C@@H]1CN(C)Cc1ccc(-c2ccccc2)cc1 41.4%
N#C[C@H]1[C@@H](c2ccc(C#CC3CCCCC3)cc2)[C@@H](CO)N1C(=O)Cc1ccccn1 24.3% [at 0.5 µM]
C[C@H](CO)N1C[C@H](C)[C@@H](CN(C)Cc2ccccc2)Oc2ccc(NS(C)(=O)=O)cc2CC1=O 28% [at 35 µM]
